According to PubChem BioAssay AID1457 (National Center for Advancing Translational Sciences (NCATS), 2008):
Screen size: about 210,000 compounds; about 730 (0.35%) were called active. Another 1% or so got no clear call; they are omitted. Calls come from the whole dose curve; as a rule, active = well fitted inhibition curve with a large enough effect; inconclusive = small, poorly fitted or top-dose-only effect; inactive = no such curve, though single readings can be large or run the other way. Only a selection was taken, and actives are over-represented in it overall.

experiment: qHTS Assay for Identifying the Cell-Membrane Permeable IMPase Inhibitors: Potentiation with Lithium; settings: CHO-M1 cells, IP1 TR-FRET (IP-One), carbachol + lithium; series mostly up to 59.4 µM; activity, negative = IMPase inhibition: at the top concentration;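 note: IP1 builds up when IMPase is blocked and the TR-FRET signal falls; nearly all actives have a fitted effect of over 50% in size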;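 for activity, negative = IMPase inhibition: plate controls were basal vehicle for no effect and high inhibitor control for full effect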
Outline: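 Concentration–response in CHO-M1 cells, lithium-potentiated; 30 min at 37C. IP1 detected by competitive TR-FRET after 10 min lysis at RT. Hill-fitted AC50.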
Potency is the fitted concentration of half-maximal effect.

activity, negative = IMPase inhibition, inactive:
C=CCN1C=C2C(=O)C(C)(OC(=O)CCc3ccccc3)C(=O)C=C2C=C1c1ccc(C#N)cc1 (centres undefined) -2.86%, Cc1nonc1NC(=O)CSc1nc2ccccc2cc1C#N -6.66%, OC[C@H]1O[C@@H](n2cnc3c(N[C@H]4CC5CCC4C5)ncnc32)[C@H](O)[C@@H]1O (some centres undefined) -8.88%, NNc1nnc(NN)c2ccccc12 11.6%, COC(=O)CSc1nccc(-c2cccs2)n1 -12.7%, CCCC(=O)n1nc(-c2ccccc2)nc1N 1.74%, CCN1C(=O)N[C@@H](c2ccccc2)C(C(=O)OC)=C1C -7.94%, C[C@H]1Cc2c(COc3ccccc3)nc3c(c2CO1)CN(C(=O)NCc1ccco1)CC3 -2.19%, C=CCN1c2ccccc2[C@]23C[C@@H](C(=O)OC)N(S(=O)(=O)c4ccc([N+](=O)[O-])cc4)C2=NC(C(=O)OC)=C(C(=O)OC)[C@H]13 8.65%, Cc1cc2oc(=O)cc(-c3ccccc3)c2c(C)c1/C=C/c1ccc(F)cc1 -7.25%, Cc1ccc(-c2cc(C(=O)NCc3cn(C)nc3C)c3cc(Br)ccc3n2)cc1 -14.7%, Cc1ccc(-c2cccc([C@H]3[C@@H]4C=CC[C@@H](C)[C@@H]4C(=O)N3Cc3ccccc3)c2)cc1 10%, O=c1c(O)c(Br)ccc2c(Br)c(O)c(O)c(O)c12 38.1%, COc1ccc2c(c1)O[C@@H](c1ccc3c(c1)OCO3)[C@H](OC(=O)NCc1ccco1)C2=O -3.02%, COC(=O)C1=C(C(=O)OC)[C@@H]2N(Cc3ccccc3)c3ccccc3[C@@]23C[C@@H](C(=O)OC)N(S(=O)(=O)c2ccc(C(F)(F)F)cc2)C3=N1 9.75%, Cc1cn(C2OC[C@@H](O)[C@@H]2CO)c(=O)[nH]c1=O (some centres undefined) 31%, Cc1ccccc1NC(=O)c1cnn(-c2ccccc2)c1NC(=O)c1ccco1 -10.3% [at 38.3 µM], COc1ccc(-c2nc3c(c4c2C[C@H](c2ccccc2)OC4)CN(S(=O)(=O)c2c(C)noc2C)CC3)c(C)c1 2.36%, Cc1cc2oc(=O)cc(-c3ccccc3)c2c(C)c1-c1ccc(OC(F)(F)F)cc1 13.7%, COc1cccc(CC(=O)N2CCc3nc(COc4ccccc4)c4c(c3C2)CO[C@@H](C)C4)c1 8.35%, CCCCC[C@H](O)/C=C/[C@@H]1[C@@H](CC(=O)CCC(=O)O)[C@@H](O)C[C@H]1O 17.9%, O=C1C=C(c2ccccc2)CCC1 12.3%, COc1ccc(/C=C2\NC(=O)[C@@H]3Cc4ccccc4CN3C2=O)cc1 12.7%, Brc1ccc(C2=NCCC(c3ccccc3)O2)cc1 (centres undefined) 4.94%, COc1ccc(-c2nc3cnc(N(C)C)nc3n(Cc3cccs3)c2=O)cc1 1.78%, COC(=O)CCCC1=CC2=CC(=O)C(C)(OC(=O)c3cccs3)C(=O)C2=CN1c1cccc(C#N)c1 (centres undefined) -6.28%, CC(=O)Oc1ccc(NC(=O)CCC2CCCCC2)c(C(=O)O)c1 6.82%, COc1ccc(OC)c(-n2c(=S)[nH]c3cc(C(=O)N4CCCCC4)ccc3c2=O)c1 9.2%, CSc1ncnc2sc(C)c(C)c12 1.83%, CC(O)[C@@H](N)C(=O)O (some centres undefined) 12%, CC[C@@]12C=C(/C=C/c3ccccc3)[C@](CC)(C1)[C@H](c1ccccc1)CC2=O 10.1%, Cc1ccc(-c2csc(SCC(=O)Nc3cc(C)on3)n2)cc1 7.82%, CC(C)C1=CC2=CC[C@H]3[C@](C)(C(=O)O)CCC[C@]3(C)C2CC1 (some centres undefined) 16%, CCC(C)[C@@H](N)C(=O)O (some centres undefined) -2.45%, CO[C@@]12[C@@H](COC(N)=O)C3=C(C(=O)C(C)=C(N)C3=O)N1C[C@@H]1N[C@@H]12 17.2%, C=CCC1CCC(=O)N2CCCC12 (centres undefined) 8.46%, Cc1ccc2nc(-c3ccncc3)cc(C(=O)Nc3ccc(OC(F)F)cc3)c2c1 16.8%, COC(=O)CC1c2ccccc2C(Cc2ccc(OC)cc2)=C(C)N1C(=O)OC (centres undefined) 3.73%, COC(=O)CCCC1=CC2=CC(=O)C(C)(OC(=O)c3cccs3)C(=O)C2=CN1c1ccc(CO)cc1 (centres undefined) -7.18%, C[C@@]12CCC(=O)C=C1CC[C@H]1C2[C@@H](O)C[C@]2(C)[C@@H]1CC[C@@]2(O)C(=O)COC(=O)C1CCCC1 (some centres undefined) -5%, CCCCC/C=C\C[C@H](O)/C=C/C=C/C=C/[C@@H](O)CCCC(=O)O 12.9%

Potency, inactive:
COc1ccc(CCCOC(Cn2ccnc2)c2ccc(OC)cc2)cc1 (centres undefined)

Potency, active:
O=C(Nc1ccncc1)c1cc(-c2ccccn2)nc2ccc(Br)cc12 2.82 µM, Cc1ccccc1OC/C(O)=C(\C#N)c1nc2ccccc2[nH]1 12.6 µM, CCOC(=O)c1c(C)[nH]c(=S)c(C#N)c1-c1ccccc1 12.6 µM, CC(=O)Nc1cc2ccc(OC(C)=O)cc2oc1=O 8.91 µM, CC(=O)c1sc(NC(=O)c2ccc(C)cc2)nc1C 12.6 µM, O=C(C1=C(O)C(=O)N(c2ncccn2)C1c1cccs1)c1ccco1 (centres undefined) 11.2 µM, CCOC(=O)c1ccc(NC2Nc3cc(C)nn3S2)cc1 (centres undefined) 10 µM
